Experiment [1] is described as follows: antimalarial activity against Dd2 strain (AID 2302;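 active = growth inhibition above 50% at the single 2 µM test dose, taken to imply half-maximal potency below 2 µM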;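 also: 0% = DMSO untreated growth and 100% = chloroquine plus artemisinin killed control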). To be noted: P. falciparum Dd2 in RBCs, LDH growth readout, 72 h; at 2 µM; stronger effect = higher value.
Experiment [2] is described as follows: human hepatoma cell viability loss – ATP luminescence, cytotoxicity control for P. falciparum antimalarial project, primary screen (AID 2303;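 active = inhibition above 50%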;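 also: 0% = DMSO wells and 100% = digitonin-killed cells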). As to conditions: HepG2 viability, 24-48 h, at 10 µM, stronger effect = higher value.
Experiment [3] has as its target L-lactate dehydrogenase (Plasmodium falciparum (isolate CDC / Honduras)) (UniProt Q27743). Put plainly: PfLDH activity inhibition – cell lysate, 3D7 strain, counter-screen for P. falciparum growth inhibition project (AID 2304).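 Also: 0% = vehicle and 100% = reference inhibitor.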 As to conditions: P. falciparum 3D7 crude extract, LDH APAD/NBT absorbance; at 2 µM; stronger effect = higher value.
Experiment [4] is described as follows: inhibition of 3D7 malaria parasite growth – strain 3D7 (AID 2306).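 Also: 0% = DMSO wells and 100% = chloroquine plus artemisinin control wells.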 As to conditions: P. falciparum 3D7 erythrocytic growth, LDH absorbance, 72 h; at 2 µM; stronger effect = higher value.
In experiment [5] the target is Calcium-dependent protein kinase 1 (Plasmodium falciparum (isolate 3D7)) (UniProt P62344). Kind of experiment: PfCDPK1 kinase inhibitors, biochemical, TCAMS library (AID 1159585; cut-off not given, nearly all actives have IC50 up to about 0.98 µM;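 also: inhibitors leave more ATP so luminescence rises with inhibition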). As to conditions: recombinant PfCDPK1, Kinase-Glo ATP depletion luminescence. (In general: In Kinase-Glo more light means more ATP remaining.)
The target in experiment [6] is Plasmodium falciparum protein kinase 6 (PK6, PF3D7_1337100) (UniProt Q8IDW1). Put plainly: PfPK6 kinase inhibitors, biochemical, TCAMS library (AID 1159586). To be noted: recombinant PfPK6, Kinase-Glo ATP depletion luminescence.
Experiment [7] has as its target Protein kinase 7 (PK7), Plasmodium falciparum 3D7 (PF3D7_0213400) (UniProt Q7YTF7). Kind of experiment: inhibition of Plasmodium PK7 catalytic activity – biochemical, TCAMS antimalarial set, Kinase-Glo luminescence (AID 1159587). As to conditions: recombinant PfPK7, Kinase-Glo ATP depletion luminescence.
The target in experiment [8] is Calcium-dependent protein kinase 4 (Plasmodium falciparum (isolate 3D7)) (UniProt Q8IBS5). Put plainly: PfCDPK4 kinase inhibitors, biochemical, TCAMS library (AID 1159588; cut-off not given, nearly all actives have IC50 up to about 0.91 µM). As to conditions: recombinant PfCDPK4, Kinase-Glo ATP depletion luminescence.

Unmarked numbers belong to inactive results. For some of these results: Results with a measured potency or affinity are listed apart. Calls of active or inactive are those of the source. Unless noted, no rule for the calls is given here.

Chain of Protein kinase 7 (PK7), Plasmodium falciparum 3D7 (PF3D7_0213400) (Q7YTF7 1-343): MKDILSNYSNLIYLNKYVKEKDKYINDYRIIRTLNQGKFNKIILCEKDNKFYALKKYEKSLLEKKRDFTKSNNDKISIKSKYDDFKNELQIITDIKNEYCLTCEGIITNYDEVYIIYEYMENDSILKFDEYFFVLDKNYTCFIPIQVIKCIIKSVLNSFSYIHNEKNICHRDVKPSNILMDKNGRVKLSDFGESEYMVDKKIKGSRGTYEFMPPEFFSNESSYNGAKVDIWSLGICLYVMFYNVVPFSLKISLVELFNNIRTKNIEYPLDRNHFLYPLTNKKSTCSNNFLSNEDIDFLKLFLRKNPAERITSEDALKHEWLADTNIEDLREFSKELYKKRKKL
Chain of Calcium-dependent protein kinase 4 (Plasmodium falciparum (isolate 3D7)) (Q8IBS5 whole entry, looked up): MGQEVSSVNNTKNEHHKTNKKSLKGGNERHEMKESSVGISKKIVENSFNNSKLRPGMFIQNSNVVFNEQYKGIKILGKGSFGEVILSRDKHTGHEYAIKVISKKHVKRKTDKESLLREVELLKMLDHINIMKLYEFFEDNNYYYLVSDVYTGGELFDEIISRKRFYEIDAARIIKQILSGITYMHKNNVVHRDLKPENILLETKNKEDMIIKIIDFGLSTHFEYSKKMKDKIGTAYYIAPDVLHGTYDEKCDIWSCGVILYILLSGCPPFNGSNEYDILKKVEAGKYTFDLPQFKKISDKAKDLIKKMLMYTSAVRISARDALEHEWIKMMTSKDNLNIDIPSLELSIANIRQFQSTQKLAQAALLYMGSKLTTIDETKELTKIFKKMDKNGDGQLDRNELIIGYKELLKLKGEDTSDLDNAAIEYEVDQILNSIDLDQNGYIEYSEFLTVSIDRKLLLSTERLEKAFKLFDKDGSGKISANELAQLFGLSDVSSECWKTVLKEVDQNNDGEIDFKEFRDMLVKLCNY
Chain of L-lactate dehydrogenase (Plasmodium falciparum (isolate CDC / Honduras)) (Q27743 whole entry, looked up): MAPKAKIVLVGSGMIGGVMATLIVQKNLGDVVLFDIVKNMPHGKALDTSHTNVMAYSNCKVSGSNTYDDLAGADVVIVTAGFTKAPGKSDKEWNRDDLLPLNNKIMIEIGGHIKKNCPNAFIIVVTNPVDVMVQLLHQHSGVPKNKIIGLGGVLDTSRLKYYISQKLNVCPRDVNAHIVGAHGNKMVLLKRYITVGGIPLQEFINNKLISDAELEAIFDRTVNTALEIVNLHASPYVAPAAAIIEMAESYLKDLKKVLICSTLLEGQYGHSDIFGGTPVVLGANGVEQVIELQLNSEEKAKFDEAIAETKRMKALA
Chain of Plasmodium falciparum protein kinase 6 (PK6, PF3D7_1337100) (Q8IDW1 1-305): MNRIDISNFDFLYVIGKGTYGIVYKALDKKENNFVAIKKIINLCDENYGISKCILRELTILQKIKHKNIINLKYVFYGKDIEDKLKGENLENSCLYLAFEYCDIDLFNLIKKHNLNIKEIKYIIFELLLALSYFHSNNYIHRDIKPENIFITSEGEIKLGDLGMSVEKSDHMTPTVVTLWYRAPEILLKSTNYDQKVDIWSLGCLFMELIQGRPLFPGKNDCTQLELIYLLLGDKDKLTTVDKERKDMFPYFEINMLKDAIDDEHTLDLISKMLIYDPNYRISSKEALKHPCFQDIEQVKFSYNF
Chain of Calcium-dependent protein kinase 1 (Plasmodium falciparum (isolate 3D7)) (P62344 whole entry, looked up): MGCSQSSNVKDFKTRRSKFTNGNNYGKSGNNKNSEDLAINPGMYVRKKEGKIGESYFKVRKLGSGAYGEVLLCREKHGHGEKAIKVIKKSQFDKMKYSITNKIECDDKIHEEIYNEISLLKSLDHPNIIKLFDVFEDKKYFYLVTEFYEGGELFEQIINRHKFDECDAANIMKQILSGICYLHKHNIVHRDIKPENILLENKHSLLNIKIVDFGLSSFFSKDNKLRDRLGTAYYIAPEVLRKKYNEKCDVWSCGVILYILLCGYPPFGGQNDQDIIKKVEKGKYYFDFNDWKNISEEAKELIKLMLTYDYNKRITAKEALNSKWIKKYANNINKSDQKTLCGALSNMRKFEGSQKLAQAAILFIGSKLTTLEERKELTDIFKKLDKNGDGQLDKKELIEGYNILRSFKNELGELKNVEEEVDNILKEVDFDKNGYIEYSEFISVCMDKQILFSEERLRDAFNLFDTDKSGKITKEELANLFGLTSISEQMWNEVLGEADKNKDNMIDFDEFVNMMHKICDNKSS

A word on the inhibition: it is the drop in the measured response relative to a control, in per cent. As for `Cc1cc(N[C@@H](Cc2ccccc2)C(=O)NCCOc2ccccc2)nc(NCC2CCCCC2)n1`, the growth inhibition in experiment [1] was 75% (active); in experiment [4], 100% (active). Besides, the inhibition was 30% in experiment [2] and -1% in experiment [3]. Besides, the result in experiment [5], in experiment [6], in experiment [7] and in experiment [8] was inactive.
`Cc1cc(CNC(c2ccccc2)C2CCC2)cc(C)c1O` (stereo not given): the values for the growth inhibition in experiment [1] and in experiment [4] were 48% and 94% (active), respectively. For the same molecule, the inhibition in experiment [2] was 78% (active); in experiment [3], -2%. In addition, the result in experiment [5], in experiment [6], in experiment [7] and in experiment [8] was inactive.
As to `COc1cccc(C=NNc2cc(C)nc3ccccc23)c1`, the growth inhibition in experiment [1] is 46%; in experiment [4] it was 101% (active). Besides, the inhibition was 16% in experiment [2] and -8% in experiment [3]. For the same molecule, the result in experiment [5], in experiment [6], in experiment [7] and in experiment [8] was inactive.
Turning to `Cc1ccc(NC(=O)c2cccc(CN3CCCN(Cc4cccc(O)c4)CC3)c2)cc1C`, the growth inhibition was 31% in experiment [1] and 95% (active) in experiment [4]. The figures for the inhibition in experiment [2] and in experiment [3] were 19% and 1%, respectively. Besides, the outcome in experiment [5], in experiment [6], in experiment [7] and in experiment [8] was inactive.
As to `CCC(=O)c1ccc(-c2ccc(=O)n(CC(=O)N(CCN(CC)CC)Cc3ccc(-c4ccc(C(F)(F)F)cc4)cc3)n2)cc1`, the values for the growth inhibition in experiment [1] and in experiment [4] were 67% (active) and 98% (active), respectively. In addition, the inhibition in experiment [2] was 91% (active); in experiment [3], -7%. Also, the result in experiment [5], in experiment [6], in experiment [7] and in experiment [8] was inactive.
For `N#Cc1cccc(NC(=O)Nc2cccc(-c3cccc(-c4nc5ccc(C(F)(F)F)cc5[nH]4)c3)c2)c1`, the values for the growth inhibition in experiment [1] and in experiment [4] were 99% (active) and 100% (active), respectively. Moreover, the inhibition in experiment [2] was 74% (active); in experiment [3] it was 5%. Besides, the outcome in experiment [5], in experiment [6], in experiment [7] and in experiment [8] was inactive.
For `O=S(=O)(NCCN1CCCC1)c1ccc(-c2ccc(CNCc3ccccc3)cc2)cc1`, the growth inhibition in experiment [1] is 28%; in experiment [4] it was 99% (active). Besides, the results for the inhibition in experiment [2] and in experiment [3] were 47% and 5%, respectively. Besides, the outcome in experiment [5], in experiment [6], in experiment [7] and in experiment [8] was inactive.
Consider `COc1ccccc1C1CCN(C2CCC(NC(=O)/C=C/c3ccc(C(F)(F)F)cc3)CC2)CC1` (stereo not given), for which the growth inhibition was 7% in experiment [1] and 88% (active) in experiment [4]. Besides, the inhibition in experiment [2] is 57% (active); in experiment [3], 4%. Also, the outcome in experiment [5], in experiment [6], in experiment [7] and in experiment [8] was inactive.
For `O=C(O)c1cccc2c(-c3ccncc3)cccc12`, the growth inhibition in experiment [1] is 1%; in experiment [4] it was 97% (active). The figures for the inhibition in experiment [2] and in experiment [3] were 29% and -1%, respectively. Moreover, the outcome in experiment [5], in experiment [6], in experiment [7] and in experiment [8] was inactive.
With `CCN(CC)CCCNC(=O)/C(=C/C=C/c1cc2cc(Cl)c(Cl)cc2[nH]1)OC`, the figures for the growth inhibition in experiment [1] and in experiment [4] were 21% and 84% (active), respectively. In addition, the figures for the inhibition in experiment [2] and in experiment [3] were 38% and -2%, respectively. The result in experiment [5], in experiment [6], in experiment [7] and in experiment [8] was inactive.
Turning to `COc1ccc2nc3cc(Cl)ccc3c(NCCN3CCN(C)CC3)c2c1`, the growth inhibition is 99% (active) in experiment [1] and 100% (active) in experiment [4]. Moreover, the inhibition was 29% in experiment [2] and 2% in experiment [3]. In addition, the outcome in experiment [5], in experiment [6], in experiment [7] and in experiment [8] was inactive.
With `O=C(Nc1cccc(Cl)c1)N(CCCn1ccnc1)Cc1csc(-c2ccc(CNCc3ccccc3)cc2)n1`, the growth inhibition in experiment [1] was 45%; in experiment [4], 102% (active). The inhibition is 11% in experiment [2] and 4% in experiment [3]. The result in experiment [5], in experiment [6], in experiment [7] and in experiment [8] was inactive.
As to `C=CCc1cc(Cc2cnc(N)nc2N)cc(CCC)c1OC`, the growth inhibition is 1% in experiment [1] and 83% (active) in experiment [4]. Also, the inhibition is 3% in experiment [2] and 0% in experiment [3]. For the same molecule, the result in experiment [5], in experiment [6], in experiment [7] and in experiment [8] was inactive.
As for `Cc1cccc2[nH]c(-c3cccc(-c4cccc(NC(=O)c5cnc[nH]5)c4)c3)nc12`, the growth inhibition in experiment [1] is 91% (active); in experiment [4] it was 100% (active). Further, the inhibition in experiment [2] is 2%; in experiment [3], 0%. For the same molecule, the outcome in experiment [5], in experiment [6], in experiment [7] and in experiment [8] was inactive.
With `Cc1cccc2[nH]c(-c3ccc(-c4ccc(CN5CCCC(O)C5)cc4)cc3)nc12` (stereo not given), the figures for the growth inhibition in experiment [1] and in experiment [4] were 54% (active) and 100% (active), respectively. Also, the inhibition in experiment [2] is 41%; in experiment [3], 6%. For the same molecule, the outcome in experiment [5], in experiment [6], in experiment [7] and in experiment [8] was inactive.
Take `CCN(CC)CCN(Cc1ccc(-c2ccc(C(F)(F)F)cc2)cc1)C(=O)Cn1c(CCc2cccc(F)c2F)nc(=O)c2cccnc21`: the values for the growth inhibition in experiment [1] and in experiment [4] were 89% (active) and 101% (active), respectively. The inhibition in experiment [2] is 75% (active); in experiment [3], 2%. The outcome in experiment [5], in experiment [6], in experiment [7] and in experiment [8] was inactive.
In the case of `COc1ccc2nc(C)cc(Nc3ccc(Cl)cc3)c2c1`, the results for the growth inhibition in experiment [1] and in experiment [4] were 3% and 89% (active), respectively. For the same molecule, the inhibition was 10% in experiment [2] and -2% in experiment [3]. In addition, the outcome in experiment [5], in experiment [6], in experiment [7] and in experiment [8] was inactive.
As for `CN(C)c1ccc(CN2CCC(CNC(=O)c3cc(-c4cccc(C(F)(F)F)c4)cs3)C2)cc1` (stereo not given), the results for the growth inhibition in experiment [1] and in experiment [4] were 34% and 96% (active), respectively. Also, the inhibition is 39% in experiment [2] and 0% in experiment [3]. Besides, the outcome in experiment [5], in experiment [6], in experiment [7] and in experiment [8] was inactive.
Take `N#Cc1ccc(NC(=NCc2cccnc2)Nc2ccc(-c3ccccc3)cc2)c(O)c1`: the growth inhibition was 46% in experiment [1] and 101% (active) in experiment [4]. Besides, the inhibition in experiment [2] was 2%; in experiment [3], -3%. Further, the result in experiment [5], in experiment [6], in experiment [7] and in experiment [8] was inactive.
Turning to `CC1CCN(C(=O)[C@H](Cc2c[nH]c3ccccc23)NS(=O)(=O)c2ccc(Cl)cc2)CC1`, the results for the growth inhibition in experiment [1] and in experiment [4] were 99% (active) and 100% (active), respectively. In addition, the inhibition in experiment [2] is -6%; in experiment [3] it was 0%. Also, the result in experiment [5], in experiment [6], in experiment [7] and in experiment [8] was inactive.

These data come from PubChem BioAssay.
